# Measured values published in PubChem BioAssay (EPA / NIEHS).
# Results filed as inconclusive are left out. The source made the active and inactive calls. How the source made its calls: active means hit-call score of the fitted dose curve at least 0.9, where 1 is the maximum; inconclusive means response in the unintended direction; inactive means score below 0.9.
# Assays:
# [1] = target: Estrogen receptor beta (Homo sapiens) (UniProt Q92731); assay: OT_ER_ERbERb_0480: Odyssey Thera (OT) 8-hour HEK293T Protein-Complementation Assay for Estrogen Receptor-beta/-beta Homodimer (AID 2283357);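 further: active means signal gain over DMSO baseline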
# Method in brief: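 Fluorescence gain from complemented reporter fragments on ER-beta LBD homodimer in HEK293T was quantified against DMSO controls after 8 h treatment, fixation in 4% formaldehyde and Draq5 staining.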
# [2] = target: Androgen Receptor/SRC-1 Co-activator, AR (gene 367) (UniProt P10275); assay: OT_AR_ARSRC1_0960: Odyssey Thera (OT) 16-hour HEK293T Protein-Complementation Assay for Androgen Receptor/SRC-1 Co-activator (AID 2283353);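 further: actives raise the signal above DMSO so potency reflects increased AR and SRC-1 complex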
# Androgen Receptor/SRC-1 Co-activator, AR (gene 367), sequence (P10275 whole entry, looked up, the tested form may be a part): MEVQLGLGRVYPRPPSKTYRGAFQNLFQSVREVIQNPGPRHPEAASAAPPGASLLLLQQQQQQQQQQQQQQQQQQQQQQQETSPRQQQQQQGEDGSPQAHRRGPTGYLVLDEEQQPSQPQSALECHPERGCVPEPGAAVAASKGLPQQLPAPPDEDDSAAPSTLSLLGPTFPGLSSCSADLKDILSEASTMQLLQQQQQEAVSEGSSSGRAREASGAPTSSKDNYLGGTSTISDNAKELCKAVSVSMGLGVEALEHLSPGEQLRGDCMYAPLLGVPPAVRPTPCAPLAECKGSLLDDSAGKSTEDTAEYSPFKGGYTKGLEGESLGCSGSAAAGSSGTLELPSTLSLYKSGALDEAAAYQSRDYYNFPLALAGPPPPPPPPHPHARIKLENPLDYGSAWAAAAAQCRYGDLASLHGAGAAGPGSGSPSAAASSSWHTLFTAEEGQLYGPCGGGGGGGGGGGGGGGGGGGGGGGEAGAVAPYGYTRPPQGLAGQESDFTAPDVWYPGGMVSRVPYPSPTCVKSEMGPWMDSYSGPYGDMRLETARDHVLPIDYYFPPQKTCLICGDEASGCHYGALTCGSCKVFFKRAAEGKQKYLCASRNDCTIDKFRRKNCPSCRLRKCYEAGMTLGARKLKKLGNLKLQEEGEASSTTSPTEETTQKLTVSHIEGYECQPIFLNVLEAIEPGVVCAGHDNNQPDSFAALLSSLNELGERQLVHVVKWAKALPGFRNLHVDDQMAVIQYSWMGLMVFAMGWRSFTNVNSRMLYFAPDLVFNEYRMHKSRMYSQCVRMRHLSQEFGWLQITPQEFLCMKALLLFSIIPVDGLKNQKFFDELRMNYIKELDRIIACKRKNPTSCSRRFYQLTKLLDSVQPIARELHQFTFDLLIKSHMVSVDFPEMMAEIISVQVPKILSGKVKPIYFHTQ
# Method in brief: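 Stable HEK293T line carries AR and SRC-1 each linked to a Venus fragment; chemicals are applied for 16 h, cells imaged at two wavelengths, and the 488 nm nucleus/cytoplasm ratio is taken as the signal, rising relative to DMSO.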
# [3] = target: Androgen Receptor/SRC-1 Co-activator, AR (gene 367) (UniProt P10275); assay: OT_AR_ARSRC1_0480: Odyssey Thera (OT) 8-hour HEK293T Protein-Complementation Assay for Androgen Receptor/SRC-1 Co-activator (AID 2283354);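 further: hits raise the complementation signal above DMSO so AC50 marks enhancers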
# Method in brief: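 After 8 h dosing, stably expressing HEK293T cells with split-Venus AR/SRC-1 fusions were imaged (488, 635nm). The 488nm N/C ratio per image gave the endpoint, analysed in the positive direction against DMSO.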
# [4] = target: Estrogen receptor (Homo sapiens) + Estrogen receptor beta (Homo sapiens) (UniProt P03372+Q92731); assay: OT_ER_ERaERb_1440: Odyssey Thera (OT) 24-hour HEK293T Protein-Complementation Assay for Estrogen Receptor-alpha/-beta Homodimer (AID 2283356);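 further: heteromer of ER alpha and ER beta binding domains; hits raise reporter fluorescence and both agonists and antagonists give an increase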
# Method in brief: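 HEK293T stably expressing a PCA of ER alpha LBD (aa 310-547) and ER beta LBD (aa 263-489). After 24 h compound exposure, mean fluorescence intensity in nucleus (agonists) or nucleus and cytoplasm (antagonists) measured by laser scanning cytometry versus vehicle.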
# [5] = target: Retinoic acid receptor alpha (Homo sapiens) (UniProt P10276); assay: NVS_NR_hRAR_Antagonist: NovaScreen (NVS) Nuclear Receptor Binding Assay for human Retinoic Acid Alpha Receptor Antagonism (RAR) (AID 2283358)
# Method in brief: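 Chemicals were first tested in duplicate at 25 uM, then actives in concentration series, in a cell-free TR-FRET antagonist binding format. Measurements were taken 2 hours after dosing and loss of signal was evaluated against DMSO controls.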
# [6] = test system: guinea pig Dopamine Transporter (DAT), gene 100714898; assay: NVS_TR_gDAT: NovaScreen (NVS) Transporter Assay for guinea pig Dopamine Transporter (DAT) (AID 2283369);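 further: active compounds lower bound radioligand signal relative to DMSO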
# Method in brief: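 Guinea pig striatal membranes, cell-free radioligand binding with filter-based scintillation counting, read 2 h after dosing. Loss of signal versus DMSO baseline; single-concentration primary (25 uM) then concentration-response up to 50 uM.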
# [7] = target: Peroxisome proliferator-activated receptor gamma (Homo sapiens) (UniProt P37231); assay: NVS_NR_hPPARg: NovaScreen (NVS) Nuclear Receptor Binding Assay for human Peroxisome Proliferator-activated Receptor gamma (PPARg) (AID 2283370)
# Peroxisome proliferator-activated receptor gamma (Homo sapiens), sequence (P37231 whole entry, looked up): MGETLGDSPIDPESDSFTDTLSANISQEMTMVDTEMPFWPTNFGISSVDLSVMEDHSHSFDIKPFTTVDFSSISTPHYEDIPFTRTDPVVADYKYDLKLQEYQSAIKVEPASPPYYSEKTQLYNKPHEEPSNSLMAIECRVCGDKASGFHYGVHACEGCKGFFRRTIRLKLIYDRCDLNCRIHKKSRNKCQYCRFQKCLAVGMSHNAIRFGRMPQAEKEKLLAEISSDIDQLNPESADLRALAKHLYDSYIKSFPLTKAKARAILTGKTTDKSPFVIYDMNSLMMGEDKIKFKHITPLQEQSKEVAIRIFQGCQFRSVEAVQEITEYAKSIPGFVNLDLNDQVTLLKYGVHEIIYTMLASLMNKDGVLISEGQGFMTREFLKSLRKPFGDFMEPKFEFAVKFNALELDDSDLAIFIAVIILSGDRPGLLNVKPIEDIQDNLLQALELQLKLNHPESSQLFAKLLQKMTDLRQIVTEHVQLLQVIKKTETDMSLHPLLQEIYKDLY
# Method in brief: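 Cell-free fluorescence polarization binding to human PPARg protein, read 2 h after dosing. Primary screen in duplicate at 25 uM, actives followed in concentration series; loss of signal relative to DMSO scored.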
# [8] = target: human Serotonin Transporter (SERT), SLC6A4 (gene 6532) (UniProt P31645); assay: NVS_TR_hSERT: NovaScreen (NVS) Transporter Assay for human Serotonin Transporter (SERT) (AID 2283372)
# Method in brief: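 Human platelet membrane preparation; displacement of radioligand from serotonin transporter measured after 1 h by filtration and scintillation counting. Single 25 uM duplicate screen, then concentration series for actives, with DMSO as negative baseline.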
# [9] = target: human Dopamine Transporter (DAT), SLC6A3 (gene 6531) (UniProt Q01959); assay: NVS_TR_hDAT: NovaScreen (NVS) Transporter Assay for human Dopamine Transporter (DAT) (AID 2283374);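 further: activity means loss of bound radioligand signal relative to DMSO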
# human Dopamine Transporter (DAT), SLC6A3 (gene 6531), sequence (Q01959 whole entry, looked up): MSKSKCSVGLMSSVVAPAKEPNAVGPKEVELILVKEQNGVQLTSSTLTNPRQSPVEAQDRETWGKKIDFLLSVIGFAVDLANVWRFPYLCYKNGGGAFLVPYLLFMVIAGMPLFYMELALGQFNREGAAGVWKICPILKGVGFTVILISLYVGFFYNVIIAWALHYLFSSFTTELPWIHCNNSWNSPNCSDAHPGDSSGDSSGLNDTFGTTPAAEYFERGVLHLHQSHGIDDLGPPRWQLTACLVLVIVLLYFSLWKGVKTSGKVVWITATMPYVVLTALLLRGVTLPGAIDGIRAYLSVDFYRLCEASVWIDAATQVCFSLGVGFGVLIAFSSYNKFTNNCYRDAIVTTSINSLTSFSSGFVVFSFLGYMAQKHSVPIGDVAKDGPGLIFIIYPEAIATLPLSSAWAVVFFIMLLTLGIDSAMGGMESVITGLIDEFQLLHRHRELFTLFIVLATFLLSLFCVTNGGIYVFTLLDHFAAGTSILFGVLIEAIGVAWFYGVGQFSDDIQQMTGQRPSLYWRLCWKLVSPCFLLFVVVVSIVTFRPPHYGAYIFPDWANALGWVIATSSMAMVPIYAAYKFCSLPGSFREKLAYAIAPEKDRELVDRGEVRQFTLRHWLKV
# Method in brief: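 Extracted human SLC6A3 protein incubated 1 h with radioligand and test chemical; bound fraction separated on filters and counted. Single 25 uM duplicate screen preceded concentration-response follow-up; positive and negative controls on every plate.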
# [10] = target: rat Serotonin Transporter (SERT), Slc6a4 (gene 25553) (UniProt P31652); assay: NVS_TR_rSERT: NovaScreen (NVS) Transporter Assay for rat Serotonin Transporter (SERT) (AID 2283375)
# rat Serotonin Transporter (SERT), Slc6a4 (gene 25553), sequence (P31652 whole entry, looked up): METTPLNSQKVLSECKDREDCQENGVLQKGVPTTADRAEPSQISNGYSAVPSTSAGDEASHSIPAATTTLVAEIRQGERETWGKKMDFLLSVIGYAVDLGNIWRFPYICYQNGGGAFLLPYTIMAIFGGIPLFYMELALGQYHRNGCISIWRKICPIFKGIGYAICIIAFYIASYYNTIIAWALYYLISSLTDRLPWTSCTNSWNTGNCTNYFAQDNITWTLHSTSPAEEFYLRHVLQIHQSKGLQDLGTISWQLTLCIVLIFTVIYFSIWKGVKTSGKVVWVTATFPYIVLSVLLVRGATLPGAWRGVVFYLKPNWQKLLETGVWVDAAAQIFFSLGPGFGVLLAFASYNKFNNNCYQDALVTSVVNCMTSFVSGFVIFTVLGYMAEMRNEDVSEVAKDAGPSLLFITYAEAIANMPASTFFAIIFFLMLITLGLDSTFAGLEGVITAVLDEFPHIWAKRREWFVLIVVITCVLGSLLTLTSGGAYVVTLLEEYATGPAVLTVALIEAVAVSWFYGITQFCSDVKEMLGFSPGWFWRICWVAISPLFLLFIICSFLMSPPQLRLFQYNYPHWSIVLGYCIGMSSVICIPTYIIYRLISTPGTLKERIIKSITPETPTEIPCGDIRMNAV
# Method in brief: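 Rat forebrain membranes; radioligand displacement at SERT read by filter-based scintillation counting, 1 h after dosing. Screened in duplicate at 25 uM, actives then run in concentration series; loss of signal versus DMSO baseline.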
# [11] = target: rat Mineralocorticoid Receptor (MR), Nr3c2 (gene 25672) (UniProt P22199); assay: NVS_NR_rMR: NovaScreen (NVS) Nuclear Receptor Binding Assay for rat Mineralocorticoid Receptor (MR) (AID 2283355)
# Method in brief: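 Single-concentration duplicate screen (25 uM) of radioligand binding in adrenalectomized rat brain supernatant; scintillation detection 24 h after dosing. Positive and negative controls ran on each plate, and confirmed actives went to concentration-response.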
# [12] = target: human Thyroid Receptor Alpha (TRa), THRA (gene 7067) (UniProt P10827); assay: NVS_NR_hTRa_Antagonist: NovaScreen (NVS) Nuclear Receptor Binding Assay for human Thyroid Receptor Alpha Antagonism (TRa) (AID 2283362);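 further: activity is loss of signal relative to DMSO baseline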
# human Thyroid Receptor Alpha (TRa), THRA (gene 7067), sequence (P10827 whole entry, looked up): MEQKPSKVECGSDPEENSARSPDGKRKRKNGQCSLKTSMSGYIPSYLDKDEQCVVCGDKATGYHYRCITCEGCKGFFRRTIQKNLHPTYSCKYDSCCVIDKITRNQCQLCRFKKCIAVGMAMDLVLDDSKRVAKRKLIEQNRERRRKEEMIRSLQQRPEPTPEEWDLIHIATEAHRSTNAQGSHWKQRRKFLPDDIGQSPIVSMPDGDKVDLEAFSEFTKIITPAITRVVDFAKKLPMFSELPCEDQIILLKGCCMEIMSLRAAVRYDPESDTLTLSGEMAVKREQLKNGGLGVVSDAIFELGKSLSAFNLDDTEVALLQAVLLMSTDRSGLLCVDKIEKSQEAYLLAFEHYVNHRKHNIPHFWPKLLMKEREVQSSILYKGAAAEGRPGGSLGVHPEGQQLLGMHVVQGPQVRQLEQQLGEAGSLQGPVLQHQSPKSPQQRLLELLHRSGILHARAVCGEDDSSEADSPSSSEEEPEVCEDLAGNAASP
# Method in brief: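 Cell-free AlphaLISA chemiluminescent binding read 1 h after dosing, antagonist mode; signal loss versus DMSO baseline. Primary screen in duplicate at 25 uM, then concentration series for actives.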
# [13] = target: Glucocorticoid receptor (Homo sapiens) (UniProt P04150); assay: NVS_NR_hGR: NovaScreen (NVS) Nuclear Receptor Binding Assay for human Glucocorticoid Receptor (GR) (AID 2283363);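 on AC50: activity is loss of specific radioligand binding signal relative to DMSO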
# Glucocorticoid receptor (Homo sapiens), sequence (P04150 whole entry, looked up): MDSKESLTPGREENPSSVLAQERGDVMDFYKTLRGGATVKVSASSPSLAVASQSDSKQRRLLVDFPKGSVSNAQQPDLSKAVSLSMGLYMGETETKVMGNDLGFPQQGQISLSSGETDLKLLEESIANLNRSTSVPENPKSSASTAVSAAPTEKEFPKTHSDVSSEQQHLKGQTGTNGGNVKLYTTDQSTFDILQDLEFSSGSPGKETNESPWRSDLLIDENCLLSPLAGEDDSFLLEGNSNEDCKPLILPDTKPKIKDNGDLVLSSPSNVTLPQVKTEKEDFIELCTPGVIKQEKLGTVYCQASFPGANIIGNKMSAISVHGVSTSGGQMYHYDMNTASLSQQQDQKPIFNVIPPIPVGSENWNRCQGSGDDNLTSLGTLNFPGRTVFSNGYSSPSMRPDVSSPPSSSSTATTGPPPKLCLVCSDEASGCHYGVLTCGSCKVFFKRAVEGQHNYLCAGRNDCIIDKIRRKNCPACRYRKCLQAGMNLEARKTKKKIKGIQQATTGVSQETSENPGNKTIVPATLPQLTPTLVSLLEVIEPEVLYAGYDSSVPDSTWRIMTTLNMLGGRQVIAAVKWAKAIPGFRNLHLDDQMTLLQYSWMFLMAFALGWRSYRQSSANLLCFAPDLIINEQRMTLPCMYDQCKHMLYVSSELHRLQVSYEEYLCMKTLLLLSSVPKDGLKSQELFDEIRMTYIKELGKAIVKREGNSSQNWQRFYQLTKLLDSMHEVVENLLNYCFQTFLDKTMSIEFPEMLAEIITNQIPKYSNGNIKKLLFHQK
# Method in brief: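 Single-readout cell-free binding: radioligand plus extracted receptor, 16-hour dosing, filter radiodetection; 25 uM duplicate primary, concentration series secondary.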
# [14] = target: Retinoic acid receptor alpha (Homo sapiens) (UniProt P10276); assay: NVS_NR_hRARa_Agonist: NovaScreen (NVS) Nuclear Receptor Binding Assay for human Retinoic Acid Alpha Receptor Agonism (RAR) (AID 2283361)
# Method in brief: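 Compounds screened at 25 uM, duplicate, then in concentration series if active. Detection: TR-FRET gain of signal versus DMSO after 2 h with cell-free extracted RARα.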
# [15] = target: rat Androgen Receptor (AR), Ar (gene 24208) (UniProt P15207); assay: NVS_NR_rAR: NovaScreen (NVS) Nuclear Receptor Binding Assay for rat Androgen Receptor (AR) (AID 2283366)
# rat Androgen Receptor (AR), Ar (gene 24208), sequence (P15207 whole entry, looked up): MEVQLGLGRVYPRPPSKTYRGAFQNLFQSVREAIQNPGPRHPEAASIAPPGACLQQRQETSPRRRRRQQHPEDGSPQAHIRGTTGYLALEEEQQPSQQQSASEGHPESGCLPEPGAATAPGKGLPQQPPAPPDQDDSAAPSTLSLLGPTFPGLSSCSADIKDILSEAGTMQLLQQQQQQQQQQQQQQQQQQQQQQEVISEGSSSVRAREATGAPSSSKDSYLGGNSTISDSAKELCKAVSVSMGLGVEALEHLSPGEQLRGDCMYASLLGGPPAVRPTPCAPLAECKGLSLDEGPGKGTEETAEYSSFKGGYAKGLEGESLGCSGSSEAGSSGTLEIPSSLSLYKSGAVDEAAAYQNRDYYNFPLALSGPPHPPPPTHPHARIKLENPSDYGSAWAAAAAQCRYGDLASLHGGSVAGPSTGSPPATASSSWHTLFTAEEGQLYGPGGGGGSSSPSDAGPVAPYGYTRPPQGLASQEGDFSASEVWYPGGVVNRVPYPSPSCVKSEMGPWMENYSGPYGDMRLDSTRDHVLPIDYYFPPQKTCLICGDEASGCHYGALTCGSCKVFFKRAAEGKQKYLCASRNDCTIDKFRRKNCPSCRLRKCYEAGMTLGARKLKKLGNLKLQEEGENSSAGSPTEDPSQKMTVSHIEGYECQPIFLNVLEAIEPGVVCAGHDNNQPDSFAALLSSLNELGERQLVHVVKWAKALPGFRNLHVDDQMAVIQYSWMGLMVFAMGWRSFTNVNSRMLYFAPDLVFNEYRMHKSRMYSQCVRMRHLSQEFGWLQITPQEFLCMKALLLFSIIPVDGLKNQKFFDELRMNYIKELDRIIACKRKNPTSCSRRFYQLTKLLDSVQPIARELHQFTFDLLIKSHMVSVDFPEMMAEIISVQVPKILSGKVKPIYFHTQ
# Method in brief: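 Actives from a duplicate single-concentration (25 uM) primary run went on to concentration series. Displacement of radioligand was counted by filtration and scintillation, 18 h post-dose, using prostate extracts from testosterone-pretreated rats, with DMSO as baseline.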
# [16] = target: human Adenosine Transporter (Adot), SLC29A1 (gene 2030) (UniProt Q99808); assay: NVS_TR_hAdoT: NovaScreen (NVS) Transporter Assay for human Adenosine Transporter (Adot) (AID 2283368)
# Method in brief: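 Binding displacement on U937 extracted protein, read 1 h post-dose by filtration and scintillation counting. Primary duplicate test at 25 uM, then singleton concentration series with 50 uM top; DMSO baseline.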
# [17] = test system: rat Norepinephrine Transporter (NET), gene 83511; assay: NVS_TR_rNET: NovaScreen (NVS) Transporter Assay for rat Norepinephrine Transporter (NET) (AID 2283373)
# Method in brief: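 Competitive radioligand displacement at the rat NET using forebrain membrane preparations, 1 h incubation, filter-based scintillation readout. Primary testing in duplicate at a single 25 uM concentration; confirmed actives retested across concentrations.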
# [18] = target: guinea pig Sigma Receptor, Non-selective Binding, SIGMAR1 (gene 100135589) (UniProt Q60492); assay: NVS_OR_gSIGMA_NonSelective: NovaScreen (NVS) Nuclear Receptor Binding Assay for guinea pig Sigma Receptor, Non-selective Binding (AID 2283367)
# Method in brief: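 Test chemicals were screened in duplicate at 25 uM, then in concentration series if active, against radioligand binding to guinea pig brain membranes; filtration and scintillation counting at 1 h measured remaining bound ligand.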
compound,measurement,setting,value
CN(C)NC(=O)CCC(=O)O,AC50,[1],50 µM (active)
Nc1c(Cl)cc([N+](=O)[O-])cc1Cl,outcome,[2],inactive
same,outcome,[3],inactive
same,outcome,[4],inactive
same,outcome,[1],inactive
same,outcome,[5],inactive
same,outcome,[6],inactive
same,outcome,[7],inactive
same,outcome,[8],inactive
same,AC50,[9],25 µM (active)
same,AC50,[10],3.3 µM (active)
O=c1ccc(=O)[nH][nH]1,outcome,[2],inactive
same,outcome,[3],inactive
CCOP(=S)(OCC)Oc1ccc([N+](=O)[O-])cc1,outcome,[11],inactive
same,outcome,[12],inactive
same,AC50,[13],6.96 µM (active)
same,outcome,[7],inactive
same,AC50,[8],7.25 µM (active)
same,AC50,[10],8.93 µM (active)
CCOC(=O)COc1cc(-c2nn(C)c(OC(F)F)c2Cl)c(F)cc1Cl,outcome,[2],inactive
same,outcome,[3],inactive
same,outcome,[14],inactive
CCNc1nc(Cl)nc(NC(C)(C)C#N)n1,outcome,[1],inactive
C=C(C)[C@H]1Cc2c(ccc3c2O[C@@H]2COc4cc(OC)c(OC)cc4[C@@H]2C3=O)O1,AC50,[2],0.088 µM (active)
same,AC50,[3],0.973 µM (active)
same,outcome,[12],inactive
same,AC50,[13],0.425 µM (active)
same,outcome,[15],inactive
same,outcome,[6],inactive
same,outcome,[7],inactive
same,outcome,[9],inactive
C[N+]1(C)CCCCC1,outcome,[2],inactive
same,outcome,[1],inactive
same,outcome,[8],inactive
Cc1ccn2nc(S(=O)(=O)Nc3c(F)cccc3F)nc2n1,outcome,[1],inactive
CC(COc1ccc(Oc2ccccc2)cc1)Oc1ccccn1 (stereo not given),outcome,[2],inactive
same,outcome,[3],inactive
same,outcome,[1],inactive
same,outcome,[15],inactive
same,outcome,[7],inactive
same,outcome,[9],inactive
CSC1=N[C@@](C)(c2ccccc2)C(=O)N1Nc1ccccc1,outcome,[1],inactive
CCOP(=O)(NC(C)C)Oc1ccc(SC)c(C)c1 (stereo not given),outcome,[2],inactive
same,outcome,[3],inactive
same,outcome,[1],inactive
same,outcome,[5],inactive
same,outcome,[7],inactive
COP(=O)(OC)OC(Br)C(Cl)(Cl)Br (stereo not given),AC50,[2],32.5 µM (active)
same,outcome,[3],inactive
same,outcome,[4],inactive
Cc1nn(-c2cc(NS(C)(=O)=O)c(Cl)cc2Cl)c(=O)n1C(F)F,outcome,[2],inactive
same,outcome,[3],inactive
CC(Oc1cccc(Cl)c1)C(=O)O (stereo not given),outcome,[1],inactive
CCCCOC(=O)[C@@H](C)Oc1ccc(Oc2ccc(C#N)cc2F)cc1,outcome,[4],inactive
same,outcome,[1],inactive
same,outcome,[9],inactive
COc1ccc(C(=CC(=O)N2CCOCC2)c2ccc(Cl)cc2)cc1OC,outcome,[2],inactive
same,outcome,[3],inactive
same,outcome,[1],inactive
same,outcome,[5],inactive
same,AC50,[13],13.4 µM (active)
same,AC50,[16],9.48 µM (active)
same,outcome,[8],inactive
same,outcome,[10],inactive
Nc1nc(N)nc(NC2CC2)n1,outcome,[1],inactive
CCCSP(=O)(OCC)SCCC,outcome,[2],inactive
same,outcome,[13],inactive
same,outcome,[15],inactive
same,outcome,[7],inactive
CCCOc1nn(C(=O)NS(=O)(=O)c2ccccc2C(=O)OC)c(=O)n1C,outcome,[2],inactive
same,outcome,[3],inactive
CSc1nc(NC(C)C)nc(NC(C)C)n1,outcome,[4],inactive
same,outcome,[1],inactive
CC(C)=CC1C(C(=O)OCN2C(=O)C3=C(CCCC3)C2=O)C1(C)C (stereo not given),AC50,[2],78.6 µM (active)
same,AC50,[3],77.5 µM (active)
same,AC50,[16],25 µM (active)
same,outcome,[6],inactive
same,outcome,[8],inactive
same,outcome,[9],inactive
same,outcome,[10],inactive
CN(C)C(=O)Nc1cccc(C(F)(F)F)c1,outcome,[1],inactive
Cc1cc(C2CC2)nc(Nc2ccccc2)n1,AC50,[4],40 µM (active)
same,AC50,[1],50 µM (active)
same,outcome,[5],inactive
same,AC50,[17],5.69 µM (active)
CCCCOC(=O)c1ccccc1C(=O)O,outcome,[2],inactive
same,outcome,[3],inactive
same,outcome,[1],inactive
same,outcome,[5],inactive
same,outcome,[15],inactive
same,outcome,[6],inactive
same,outcome,[7],inactive
same,AC50,[9],8.41 µM (active)
CCCSP(=O)(OCC)Oc1ccc(Br)cc1Cl (stereo not given),AC50,[1],29.8 µM (active)
CCc1cccc(CC)c1N(COC)C(=O)CCl,AC50,[2],32 µM (active)
same,outcome,[3],inactive
same,outcome,[4],inactive
same,AC50,[7],21.2 µM (active)
CCC(=O)Nc1ccc(Cl)c(Cl)c1,outcome,[2],inactive
same,outcome,[3],inactive
same,AC50,[18],9.51 µM (active)
same,AC50,[17],4.96 µM (active)
same,AC50,[9],6.22 µM (active)
CNC(=O)ON=C(SC)C(=O)N(C)C,outcome,[2],inactive
same,outcome,[3],inactive
same,outcome,[4],inactive
same,outcome,[1],inactive
same,outcome,[5],inactive
same,outcome,[12],inactive
same,outcome,[15],inactive
